Source: PubChem (National Center for Advancing Translational Sciences (NCATS))
Compounds with a hit are over-represented: about 11% of the library has one in this group of screens.
HP1b chromo inh: inhibitors of HP1-beta chromodomain binding to methylated histone tails | 390,000 tested, 0.56% active | AID 540317 | P83916 | AlphaScreen HP1-beta / biotin-H3K9me3 peptide binding | Potency, µM (titrated, usually from 114 µM), usual class: inhibitors; note: nearly all actives have a fitted effect of over 70% in size
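HP1-beta protein (50 nM final) preincubated 30 min at room temperature with biotinylated H3(1-18)K9me3 peptide (50 nM) in PBS pH 7.4, 0.01% Tween-20, then compound added for 30 min. AlphaScreen streptavidin donor/nickel chelate acceptor beads (10 ug/mL final), 30 min dark, luminescence read.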
JMJD2A Tudor inh: inhibitors of human JMJD2A Tudor domain | O75164 | AlphaScreen JMJD2A-Tudor / H3K4me3 peptide binding | Potency, µM (titrated, usually from 114 µM), usual class: inhibitors | 390,000 tested, 4.4% active | AID 504339; note: nearly all actives have a fitted effect of over 50% in size
L3MBTL1 block: blocks human L3MBTL1. Q9Y468. AlphaScreen L3MBTL1–H3K9me1 peptide binding. Potency, µM (highest dose often 57.1 µM), most hits filed as inhibitors. 230,000 tested, 0.66% active; note: nearly all actives have a fitted effect of over 60% in size
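AlphaScreen proximity signal between nickel-chelate acceptor and streptavidin donor beads (final 10 ug/mL) reports binding of 50 nM L3MBTL1 to 75 nM biotin-H3 K9me1 peptide; complex incubated with compounds 30 min at room temperature; cefsulodin titration as control.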
G9a inh: G9a (human) methyltransferase inhibition. Q96KQ7. G9a H3K9 monomethylation, AlphaScreen, 2 h. Potency, µM (series often up to 102 µM), actives largely listed as inhibitors. 350,000 tested, 8.8% active; note: nearly all actives have a fitted effect of over 75% in size
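G9a (20 nM) preincubated 15 min RT with compounds, then 500 nM biotinylated H3K9 peptide and 20 uM SAM added; 2 h RT reaction. Monomethyl-H3K9 product detected by AlphaScreen with anti-H3K9me1 antibody, streptavidin donor and anti-rabbit IgG acceptor beads.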
BAZ2B block: BAZ2B (human) inhibition; Q9UIF8; Potency, µM (doses to about 114 µM), hits mostly inhibitors; AID 504333; AlphaScreen BAZ2B-H3K14Ac peptide displacement; 360,000 tested, 4.4% active; note: nearly all actives have a fitted effect of over 60% in size
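AlphaScreen displacement: compounds (up to 110uM) incubated 30 min at room temperature with a preformed 50 nM BAZ2B/50 nM biotinylated H3K14Ac peptide complex in PBS pH 7.4 with Tween-20. Donor and acceptor beads at 10 ug/mL final added, 20 min light-protected before reading.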
Hits are given with their value; i = inactive; ? = inconclusive; nt = not tested or not shown; [ ] = remark or other dose. Calls come from the whole dose curve; as a rule, active = well fitted inhibition curve with a large enough effect; inconclusive = small, poorly fitted or top-dose-only effect; inactive = no such curve, though single readings can be large or run the other way.

SMILES	HP1b chromo inh	JMJD2A Tudor inh	L3MBTL1 block	G9a inh	BAZ2B block
COc1ccc(-c2nc3cc(NC(=O)c4ccc(C)cc4)ccc3o2)cc1Cl	i	i	nt	i	i
COc1ccc(NC(=S)NCCc2c[nH]c3ccccc23)cc1	i	i	i	i	45µM
COc1ccc(OC)c(NC(=O)NCCc2c[nH]c3ccccc23)c1	i	i	nt	79µM	?
O=C1C(=O)N(Cc2ccncc2)C(c2ccccc2F)/C1=C(\O)c1ccc2c(c1)OCCO2 (centres undefined)	i	i	nt	39.8µM	i
COc1ccc(-c2cc(C(F)(F)F)n3ncc(-c4ccccc4)c3n2)cc1	i	?	nt	?	?
Cc1ccc(N2C(=O)CC(Sc3nccc(C)n3)C2=O)cc1 (centres undefined)	i	i	i	?	i
CC1CCN(S(=O)(=O)c2ccc(NC(=O)CN3CCN(C)CC3)cc2)CC1	?	3.2µM	i	11µM	?
COc1c(C=O)cc2c3c1CCCN3CCC2	i	i	i	i	i
c1nc(NCCCN2CCOCC2)c2cc(-c3ccc4c(c3)OCO4)ccc2n1	nt	i	nt	nt	nt
CCN(CC)c1ccc(/C=N/NC(=O)Cc2nnc(NC(=O)Nc3ccccc3)s2)cc1	i	i	i	?	i
COc1ccc(Nc2cc(C(=O)NCCCN3CCOCC3)c3ccccc3n2)cc1OC	i	?	nt	i	i
Cc1ccc(NC(=O)Cn2ccn(Cc3ccc(Cl)cc3)c(=O)c2=O)cc1C	i	i	nt	i	i
CN(c1ccccc1)c1nccc(=O)[nH]1	i	i	nt	nt	nt
O=C(Nc1nc(-c2ccc(Cl)cc2)cs1)c1cccnc1	?	i[11.4 µM]	nt	39.8µM	i
CCN1CCN(C(c2cccc(Cl)c2)c2c(O)cc(C)n(CCOC)c2=O)CC1 (centres undefined)	i	i	nt	?	i
COc1cccc(NC2=CC(c3ccc(C(C)C)cc3)N(c3cccc(OC)c3)C2=O)c1 (centres undefined)	i	i	nt	?	?
COc1cccc(C(=O)NCCS(=O)(=O)NCc2ccco2)c1	i	i	i	20µM	i
Cc1nnc(SCC(=O)N(CC(C)C)C2CCS(=O)(=O)C2)s1 (centres undefined)	i	i	i	?	i
CCNC(=S)NNC(=O)c1cc(-c2cccc(OC)c2)nc2ccccc12	i	i	i	40µM	i
C#CCOCCOCCOCCNc1nc(N2CCN(C(=O)C([C@@H](C)CC)n3cc(C(N)COC(=O)C(F)(F)F)nn3)CC2)nc(N2CCN(C(=O)[C@H](Cc3cc4ccccc4[nH]3)n3cc(C(N)CO)nn3)CC2)n1 (some centres undefined)	i	50µM	nt	nt	nt
CCN(CC)CCOC(=O)c1ccc(N/C=C(/C#N)c2nc(-c3cc4ccccc4oc3=O)cs2)cc1	18µM	?	nt	1.6µM	i
O=C(c1ccccc1Oc1ccccc1)N1CCN(c2ccccc2)CC1	i	i	i	40µM	i
NC(=O)N/N=C/c1c(Sc2nnnn2-c2ccccc2)nc2ccccn2c1=O	i	i	i	50µM	i
COC(=O)Cn1c(-c2ccc(OC)cc2)c(-c2ccc(OC)cc2)nnc1=O	i	i	i[2.29 µM]	i[0.501 µM]	56.2µM
CCOc1ccc(N2CC(O)Cn3c2nc2c3c(=O)n(CCCc3ccccc3)c(=O)n2C)cc1 (centres undefined)	i	i	nt	2.51µM	i
SMILES	HP1b chromo inh	JMJD2A Tudor inh	L3MBTL1 block	G9a inh	BAZ2B block
COc1cc(CC(=O)NCc2ccccn2)cc(OC)c1OC	i	i	nt	i	i
C=CCN1C(=O)c2ccc(C(=O)OCC(=O)Nc3ccc(S(N)(=O)=O)cc3)cc2C1=O	i	i	i	50µM	i
O=C(Nc1nc(-c2ccccn2)cs1)c1ccc(Cl)s1	i	79.4µM	?	?	22.4µM
C=CCNC(=S)NNC(=O)COc1ccc(Br)cc1	i	?	i	31.6µM	i
COc1ccc2ccccc2c1/C=N/NC(=O)c1cccc([N+](=O)[O-])c1	i	i	nt	i	i
CCOc1ccc(N(CC)S(=O)(=O)N2CCCC(C(=O)NCc3ccccc3OCC)C2)cc1 (centres undefined)	i	i	nt	i	i
COC(=O)c1c(C(=O)OC)c2cccc3cc(-c4ccccc4)c4ccc1c4n32	?	8.9µM	nt	?	2.5µM
O=[N+]([O-])c1ccccc1S(=O)(=O)N1CCN(Cc2ccccc2)CC1	i	?	i	79.4µM	?
CCN(CC)c1ccc(NC(=O)c2cnc3ccccn3c2=O)c(C)c1	?	45µM	nt	1.8µM	?
Cc1ccc2oc(=O)c3cc(C(=O)NCCCN4CCc5ccccc5C4)sc3c2c1	i	i	i	32µM	?
O=C(c1csnn1)N1CCC2(CCCN(Cc3cc(C(F)(F)F)cc(C(F)(F)F)c3)C2)CC1	nt	nt	nt	i[12.7 µM]	nt
CCOc1cc(C2C(C(=O)OC)=C(C)NC3=C2C(=O)c2ccccc23)cc(Br)c1OCC (centres undefined)	i	13µM	nt	10µM	10µM
Cc1c(SCCO)c(=O)[nH]c2cc3c(cc12)OCO3	i	i	nt	50µM	i
Cc1ccc(S(=O)(=O)N2CCN(c3nc(-c4cncnc4)nc4ccccc34)CC2)cc1	i	i	nt	nt	nt
CCOC(=O)C1=C[C@@H](C(=O)OCC)[C@@H]2C3=C(C(=O)C2(C)C)[C@H](c2ccccc2)[C@@H]2C(=O)N(c4ccccc4)C(=O)[C@@H]2[C@@H]3C1	i	i	nt	nt	nt
